{"source": "PubChem BioAssay AID686978", "about": "(National Center for Advancing Translational Sciences (NCATS), 2013)", "note": "Screen size: about 420,000 compounds; about 64,000 (15%) were called active. Inconclusive results (about 27%) are left out. Not all results are given here. A call without a number means that no potency is given here. A number with no mark means an inactive call. Calls follow the shape of the dose curve; as a rule, active = well fitted inhibition curve with a large enough effect; inconclusive = small, poorly fitted or top-dose-only effect; inactive = flat fitted curve, though single readings scatter. Potency is read from the fitted curve at half-maximal effect.", "data": [{"test": "qHTS for Inhibitors of human tyrosyl-DNA phosphodiesterase 1 (TDP1): qHTS in cells in absence of CPT; also: nearly all actives have a fitted effect of over 55% in size", "details": "DT40 Tdp1-/- hTDP1 cells, no CPT, ATP luminescence, 48 h; activity change, negative = growth inhibition: at 46.2 µM (top of the series)", "in_short": "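Compound effects on proliferation are scored in DT40 Tdp1-/-;hTDP1 cells in the absence of CPT. ATP levels (CellTiter-Glo luminescence) are recorded after a ≥48 hr, 37 °C incubation.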", "values": [{"smiles": "COc1cc2nc(SCC(=O)Nc3ccccc3F)n3nc(-c4ccccc4)nc3c2cc1OC", "Potency": "inactive"}, {"smiles": "O=C(CNC(=O)c1ccccc1F)OCC(=O)c1c[nH]c2ccccc12", "Potency": "inactive"}, {"smiles": "COc1ccc(CC(=O)N[C@@H]2c3cc(OC)c(OC)cc3C[C@H]2OCc2ccccc2)cc1", "Potency": "inactive"}, {"smiles": "Cc1ccccc1-n1nc(SCC(=O)O)sc1=S", "Potency": "inactive"}, {"smiles": "CCOC(=O)c1sc(NC(=O)CSc2nc(O)c(Cc3ccccc3)c(=O)[nH]2)nc1C", "Potency": "inactive"}, {"smiles": "COc1ccc(C)cc1N(C)C(=O)c1c(C)oc2ncnc(N3CCOCC3)c12", "Potency": "inactive"}, {"smiles": "CCOc1ccccc1CNS(=O)(=O)c1cc(-c2cc(C)no2)ccc1C", "Potency": "inactive"}, {"smiles": "CCOC(=O)N1CCN(C(=O)C(=O)Nc2sc3c(c2C#N)CC(C)(C)OC3)CC1", "Potency": "inactive"}, {"smiles": "O=C(c1cccc(C(=O)N2CCN(c3ccc(F)cc3)CC2)c1)N1CCN(c2ccc(F)cc2)CC1", "Potency": "13 µM (active)"}, {"smiles": "O=C(NCC1CCC(C(=O)O)CC1)OCc1ccccc1", "note": "(stereo not drawn)", "Potency": "inactive"}, {"smiles": "Cc1ccc(NC(=O)CN(C)C(=O)c2ccc(Br)o2)cc1", "Potency": "inactive"}, {"smiles": "C#CCOCCOCCOCCNc1nc(N2CCN(C(=O)Cn3cc(CCCCN)nn3)CC2)nc(N2CCN(C(=O)[C@H](CCCCN)n3cc(CCC(=O)O)nn3)CC2)n1", "Potency": "inactive"}, {"smiles": "CNC(=O)CN1C(=O)NC(c2ccccc2)(c2ccccc2)C1=O", "Potency": "inactive"}, {"smiles": "CCOc1c(OC)cccc1C(=O)NCC1(c2ccccc2)CCCC1", "Potency": "6.51 µM (active)"}, {"smiles": "O=C(c1ccc(Br)o1)N1CCN(CCOc2ccccc2)CC1", "Potency": "inactive"}, {"smiles": "N#Cc1c(N)sc2c1CCN(C(=O)OCc1ccccc1)C2", "Potency": "inactive"}, {"smiles": "Cc1ccc(-n2c(SCC(=O)NCc3ccc4c(c3)OCO4)nnc2-c2cccnc2)c(C)c1", "Potency": "inactive"}, {"smiles": "Cc1[nH]c2ccccc2c1-c1ccc(Cl)nn1", "Potency": "inactive"}, {"smiles": "OC[C@@H]1O[C@H](n2cnc3c(SCc4ccccc4)ncnc32)[C@H](O)[C@H]1O", "Potency": "11.2 µM (active)"}, {"smiles": "CCCc1cc(=O)[nH]c(SCC(=O)N2C(C)CCCC2C)n1", "note": "(stereo not drawn)", "Potency": "inactive"}, {"smiles": "OCCC1CN(Cc2ccc3nsnc3c2)CCN1C1CCCCC1", "note": "(stereo not drawn)", "Potency": "inactive"}, {"smiles": "CCCCn1c(N)c(N(CCC(C)C)C(=O)CC2OC(=O)c3ccccc32)c(=O)[nH]c1=O", "note": "(stereo not drawn)", "Potency": "inactive"}, {"smiles": "COc1cccc2c1OCC1COc3c(c(=O)n(C)c(=O)n3C)C21", "note": "(stereo not drawn)", "Potency": "inactive"}, {"smiles": "Cc1ccc(NC(=O)c2cccc(N(C)C)c2)cc1NC(=O)c1ccc(O)cc1", "Potency": "inactive"}, {"smiles": "COc1cccc(CNCCSc2nnnn2C)c1OCc1ccccc1Cl", "Potency": "20.6 µM (active)"}, {"smiles": "CCn1c(SCC(=O)N2CCCC2=O)nc2ccccc21", "Potency": "inactive"}, {"smiles": "Cc1sc2ncnc(SCC(=O)NC3CCS(=O)(=O)C3)c2c1C", "note": "(stereo not drawn)", "Potency": "inactive"}, {"smiles": "CCCCC/C=C\\C/C=C\\CCCCCCCCCC(=O)O", "activity change, negative = growth inhibition": "6.04% [at 4.12 µM]"}, {"smiles": "COc1cc(OC)c(C(=O)Nc2ccc(N(C)C)cc2)cc1OC", "Potency": "inactive"}, {"smiles": "CCC(C)n1[nH]c(=O)c2c(C)cc(C)nc21", "note": "(stereo not drawn)", "Potency": "inactive"}, {"smiles": "Clc1cccc(Cl)c1Cn1nnc(-c2cccs2)n1", "Potency": "inactive"}, {"smiles": "COc1cc(C)c(S(=O)(=O)N2CCOCC2)c(C)c1C", "Potency": "inactive"}, {"smiles": "O=C1CC(Sc2ncn[nH]2)C(=O)N1c1ccccc1", "note": "(stereo not drawn)", "Potency": "11.6 µM (active)"}, {"smiles": "CCCn1nnnc1NCc1ccc(OC)cc1", "Potency": "inactive"}, {"smiles": "CCCN(CCC)CCCNC(=O)CNC(=O)c1nn(-c2ccc(OC)cc2)c(=O)c2ccccc12", "Potency": "inactive"}, {"smiles": "O=C(Cn1c(-c2cscn2)nc2ccccc21)Nc1ccc(Cl)cc1", "Potency": "20.6 µM (active)"}, {"smiles": "CC1(C)Cc2nc3sc4c(SCC(=O)NC(c5ccccc5)c5ccccc5)ncnc4c3cc2CO1", "Potency": "8.2 µM (active)"}, {"smiles": "COc1ccc(Br)cc1/C=N/Nc1ccc(S(=O)(=O)Nc2ccccc2C(=O)O)cc1[N+](=O)[O-]", "Potency": "inactive"}, {"smiles": "CC1=NNC(=O)C1CCC(=O)N/N=C\\c1ccc(Cl)c(Cl)c1", "note": "(stereo not drawn)", "Potency": "inactive"}, {"smiles": "Cc1nc2sc(C(c3ccco3)N3CCOCC3)c(O)n2n1", "note": "(stereo not drawn)", "Potency": "inactive"}, {"smiles": "Cn1c(SCC(=O)Nc2ccc(Cl)cc2)nc(O)cc1=O", "Potency": "inactive"}, {"smiles": "Cc1cccc(CSc2nc3c(c(=O)n2C)SCC3)c1", "Potency": "14.6 µM (active)"}, {"smiles": "Cc1ccc(N2CC(C(=O)Nc3cc(Cl)ccc3-n3cncn3)CC2=O)cc1", "note": "(stereo not drawn)", "Potency": "inactive"}, {"smiles": "CCOc1ccc(CNC(=O)c2ccc3c(c2)nnn3C2CCCC2)cc1", "Potency": "inactive"}, {"smiles": "CC(C)(C)OC(=O)N1CCN(C(=O)c2[nH]c(C(F)(F)F)nc2-c2ccccc2)CC1", "Potency": "inactive"}, {"smiles": "CCc1nc2ccc(C(=O)N3CCC(O)(Cc4ccccc4)CC3)cn2c1N(C)C(=O)Cc1ccccc1", "Potency": "inactive"}, {"smiles": "O=C(NCCN1CCCC(O)C1)c1cc(COc2c(F)cccc2F)on1", "note": "(stereo not drawn)", "Potency": "inactive"}, {"smiles": "CSc1ccc(CCNC(=O)CS(=O)(=O)Cc2nc(-c3ccccc3F)oc2C)cc1", "Potency": "inactive"}, {"smiles": "COCCCNc1ccn2nc(-c3ccc(CC(C)C)cc3)cc2n1", "Potency": "inactive"}, {"smiles": "CCn1cc(C(=O)N2CC=C(c3ccccc3)CC2)c(=O)c2ccc(C)nc21", "Potency": "inactive"}, {"smiles": "CCOc1ccc(NC(=S)N2CCC(N(C)CC3CCCO3)CC2)cc1", "note": "(stereo not drawn)", "Potency": "inactive"}, {"smiles": "Cn1ncc2c(N3CCCCC3)nc(NCCCO)nc21", "Potency": "inactive"}, {"smiles": "COc1ccc(NC(=O)N2CC3(CCN(C(C)=O)CC3)C2)cc1", "Potency": "inactive"}, {"smiles": "O=C(CN(C(=O)c1nsc(Cl)c1Cl)c1cccc(F)c1)NC1CCCC1", "Potency": "inactive"}, {"smiles": "C=CCOC(=O)C1=C(C)OC(N)=C(C#N)C1c1ccc(F)cc1", "note": "(stereo not drawn)", "Potency": "29.1 µM (active)"}, {"smiles": "CCCCn1nnnc1C1(C)CCC(=O)N1Cc1ccc(OC)c(OC)c1", "note": "(stereo not drawn)", "Potency": "inactive"}, {"smiles": "COc1ccc(S(=O)(=O)N2CCN(C(=O)c3cc(C)oc3C)CC2)cc1", "Potency": "inactive"}, {"smiles": "CCOC(=O)c1ccc(NC(=O)CNC(=O)c2ccco2)cc1", "Potency": "inactive"}, {"smiles": "CC(NC(=O)C1CCC(CNc2c(N3CCOCC3)c(=O)c2=O)CC1)c1ccccc1", "note": "(stereo not drawn)", "Potency": "inactive"}, {"smiles": "COc1cccc(CNC(=O)CCC2CCCN(C(=O)c3ccc(F)c(Cl)c3)C2)c1", "note": "(stereo not drawn)", "Potency": "18.4 µM (active)"}, {"smiles": "CCOC(=O)/C(C#N)=C/c1ccc(N2CCN(Cc3ccccc3)CC2)cc1", "Potency": "20.6 µM (active)"}, {"smiles": "Cc1ccc(OCCCC(=O)Nc2ccc(S(=O)(=O)Nc3cc(C)nc(C)n3)cc2)cc1", "Potency": "inactive"}, {"smiles": "COc1ccc(-c2nc(CN3CCN(c4ncccn4)CC3)c(C)o2)cc1C", "Potency": "20.6 µM (active)"}, {"smiles": "COc1ccc(Cn2cccc(NC(=O)Nc3ccc(C#N)cc3)c2=O)cc1", "Potency": "inactive"}, {"smiles": "CCN(CC)S(=O)(=O)c1cc(C(=O)Nc2ccccn2)ccc1C", "Potency": "inactive"}, {"smiles": "CC1(C)CC(CNCCC(c2ccc(F)cc2)c2ccco2)CCO1", "note": "(stereo not drawn)", "Potency": "14.6 µM (active)"}, {"smiles": "Cc1ccc(CNC(=O)CSc2c3c(nc4cc(Cl)ccc24)CCCC3)cc1", "Potency": "14.6 µM (active)"}, {"smiles": "Nn1c(SCC(=O)Nc2nccs2)nncc1=O", "Potency": "inactive"}, {"smiles": "COc1ccc(CCNC(=O)c2cn(C)c3ccc(S(=O)(=O)N(C)C4CCCCC4)cc3c2=O)cc1OC", "Potency": "inactive"}, {"smiles": "CC(C)CC1(C)NC(=O)N(CC(=O)Nc2ccc3c(c2)OCCO3)C1=O", "note": "(stereo not drawn)", "Potency": "inactive"}, {"smiles": "CCCNC(=O)CCC(=O)N1Cc2ccccc2Oc2ncccc21", "Potency": "inactive"}, {"smiles": "O=S(=O)(Cc1nnnn1-c1ccc(Br)cc1)c1ccc(F)cc1", "Potency": "inactive"}, {"smiles": "O=C(c1ccc2c(c1)OCCO2)C1CCN(S(=O)(=O)c2cccc(F)c2)CC1", "Potency": "inactive"}, {"smiles": "Cc1csc(=O)n1CCC(=O)OCC(=O)NNC(=O)c1ccc(Br)cc1", "Potency": "inactive"}, {"smiles": "Cc1cccc(OCC(=O)N(Cc2ccc(C(C)C)cc2)Cc2ccco2)c1C", "Potency": "20.6 µM (active)"}, {"smiles": "COC(=O)c1c(C)oc2ccc(N(C(=O)Oc3ccccc3)S(=O)(=O)c3ccccc3)cc12", "Potency": "11.6 µM (active)"}, {"smiles": "COc1ccc(S(=O)(=O)NC(C)c2ccccc2)cc1C(=O)N1CCCCC1", "note": "(stereo not drawn)", "Potency": "inactive"}, {"smiles": "c1ccc(C(=NNc2nc3ccccc3s2)c2ccccn2)cc1", "Potency": "0.13 µM (active)"}, {"smiles": "COc1cc(NC(=O)Cn2c(=O)n(Cc3ccco3)c(=O)c3oc4ccccc4c32)cc(OC)c1", "Potency": "inactive"}, {"smiles": "O=C(Nn1c(-c2ccccc2)nc2ccccc2c1=O)c1ccc([N+](=O)[O-])cc1", "Potency": "inactive"}, {"smiles": "COc1ccc(CC(=O)Nc2ccccc2NC(=O)c2ccco2)cc1OC", "Potency": "inactive"}, {"smiles": "COc1ccc(C2/C(=C(/O)c3ccc(OC(C)C)cc3)C(=O)C(=O)N2CCCN2CCOCC2)cc1", "note": "(stereo not drawn)", "Potency": "inactive"}, {"smiles": "O=C(O)C(=Cc1ccccc1[N+](=O)[O-])c1ccccc1", "Potency": "inactive"}, {"smiles": "OC(CNCc1ccc2c(c1)OCO2)COc1ccccc1", "note": "(stereo not drawn)", "Potency": "inactive"}, {"smiles": "CCOC(=O)N1CCN(C(=O)Cc2ccc(-n3c(=S)[nH]c4ccccc4c3=O)cc2)CC1", "Potency": "inactive"}, {"smiles": "O=C(CCNS(=O)(=O)c1ccccc1C(F)(F)F)NCc1ccc2c(c1)OCO2", "Potency": "inactive"}, {"smiles": "CCOC(=O)[C@]12CCC=C1N(Cc1cccc3ccccc13)C(=O)[C@H](CC(=O)NCc1cccc(C(F)(F)F)c1)C2", "Potency": "23.1 µM (active)"}, {"smiles": "COc1ccc([C@H]2CC(=O)C=C(c3ccc(OC(F)(F)F)cc3)C2)cc1OC", "Potency": "16.4 µM (active)"}, {"smiles": "CCN(CC)c1ccc(/C=C/c2c(C)cnc3ccc(C)cc23)cc1", "Potency": "20 µM (active)"}, {"smiles": "COC(=O)c1scc(S(=O)(=O)C(C)(C)C)c1-n1cccc1", "Potency": "inactive"}, {"smiles": "CCOC(=O)c1cc(-c2nnc(-c3cc(OC)c(OC)c(OC)c3)o2)c(C)nc1C", "Potency": "16.4 µM (active)"}, {"smiles": "CCOC(=O)CCCNC(=O)COC(=O)c1cc(Br)c(Br)s1", "Potency": "inactive"}, {"smiles": "S=C(c1ccccc1)N1CCCC1", "Potency": "inactive"}, {"smiles": "CN(c1ccccc1)S(=O)(=O)c1ccc(C(=O)NCc2cccnc2)cc1", "Potency": "inactive"}, {"smiles": "CN(CC(=O)Nc1ccccc1C(F)(F)F)C(=O)Cc1ccccc1F", "Potency": "inactive"}, {"smiles": "O=C(O)CCCN1C(=O)C2C3c4ccccc4C(c4ccccc43)[C@@H]2C1=O", "note": "(stereo partly drawn)", "Potency": "inactive"}, {"smiles": "CCN1CCN(C(=O)/C=C\\C(=O)O)CC1", "Potency": "inactive"}, {"smiles": "O=C1CN(C(=O)COC(=O)c2cnc(Cl)c(Cl)c2)c2ccccc2N1", "Potency": "inactive"}, {"smiles": "CCOC(=O)c1oc2ccc(S(=O)(=O)n3nc(-c4ccccc4OC)cc3N)cc2c1C", "Potency": "5.17 µM (active)"}, {"smiles": "CCOC(=O)c1nnn(-c2nonc2-n2cccc2)c1CN1CCOCC1", "Potency": "inactive"}, {"smiles": "CCCOc1ccc2c3c(c(=O)oc2c1OCCC)CCC3", "Potency": "23.1 µM (active)"}, {"smiles": "O=C(O)c1c(Br)c(Br)c(Br)c(Br)c1C1c2ccc(O)cc2Oc2cc(O)ccc21", "Potency": "inactive"}, {"smiles": "Cc1ccn2cc(-c3nonc3C)cc2c1", "Potency": "inactive"}, {"smiles": "FC(F)(F)c1nnc2c3ccccc3c(Cl)nn12", "Potency": "6.51 µM (active)"}, {"smiles": "COC(=O)C1(CCSC)NC(c2ccc(OC)cc2OC)C2C(=O)N(c3cccc(C(C)=O)c3)C(=O)C21", "note": "(stereo not drawn)", "Potency": "inactive"}, {"smiles": "CCN(CC)CCN1C(=O)C(=O)/C(=C(/O)c2ccc(OC)c(OC)c2)C1c1ccccn1", "note": "(stereo not drawn)", "Potency": "inactive"}, {"smiles": "O=C(Nc1nnc(C2CC2)s1)C1=NN(C2CCS(=O)(=O)C2)C(=O)CC1", "note": "(stereo not drawn)", "Potency": "inactive"}, {"smiles": "Cc1nn(-c2ccccc2)c(CC(C)(C)C(=O)O)c1C(=O)O", "Potency": "inactive"}]}]}
